From PubChem BioAssay
For part of these data: Entries with a potency or affinity are not part of this list. Activity calls are given as the source filed them.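 The calls were made as follows, unless noted: active = primary screen active and over 50% activation in each of two duplicate runs; inactive = the rest.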

Legend:
[1] = tested on: TRPC4 beta (transient receptor potential cation channel C4), mouse; assay: activators of mouse TRPC4 channel, confirmation, cell-based, Fluo4 calcium, HEK293 TRPC4beta/mu-opioid, duplicates, 10 µM (AID 2426;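 active = fluorescence ratio normalized to control raised more than 50% in primary screen plus both repeat runs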); settings: Fluo4 calcium fluorescence, at 10 µM; active compounds read high
[2] = tested on: transient receptor potential cation channel C4 beta (TRPC4), mouse; assay: activators of mouse TRPC4 channel, confirmation, cell-based, second round, Fluo4, HEK293 TRPC4beta/mu-opioid, 1 µM (AID 2461); settings: Fluo4 calcium fluorescence, at 1 µM; active compounds read high
[3] = tested on: TRPC4 (transient receptor potential cation channel C4 beta), mouse; assay: positive allosteric modulators of mouse TRPC4, confirmation, cell-based, second round, Fluo-4, HEK293 TRPC4beta/mu-opioid, 1 µM (AID 2554;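 active = primary screen hit whose fluorescence ratio, in both repeats, exceeds the weak agonist control mean by 3 SD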); settings: DAMGO EC20, Fluo-4 calcium flux, at 1 µM; active compounds read high
[4] = tested on: TRPC4 beta (transient receptor potential cation channel C4), mouse; assay: positive allosteric modulators of mouse TRPC4, confirmation, cell-based, Fluo-4, HEK293 TRPC4beta/mu-opioid (AID 2555;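 active = primary screen hit whose calcium fluorescence ratio, in both repeats, exceeds the weak agonist control mean by 3 SD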); settings: DAMGO EC20, Fluo-4 calcium flux, at 10 µM; active compounds read high
[5] = target: Short transient receptor potential channel 4 (Mus musculus) (UniProt Q9QUQ5); assay: inhibitors of mouse TRPC4 channel, confirmation, cell-based, Fluo4, HEK293 TRPC4beta/mu-opioid (AID 2636;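 active = calcium signal cut by more than 3 SD below the full-agonist control yet still positive, in both repeats and the earlier primary screen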); settings: DAMGO, Fluo4 calcium flux, at 10 µM; active compounds read high
Short transient receptor potential channel 4 (Mus musculus), sequence (Q9QUQ5 whole entry, looked up): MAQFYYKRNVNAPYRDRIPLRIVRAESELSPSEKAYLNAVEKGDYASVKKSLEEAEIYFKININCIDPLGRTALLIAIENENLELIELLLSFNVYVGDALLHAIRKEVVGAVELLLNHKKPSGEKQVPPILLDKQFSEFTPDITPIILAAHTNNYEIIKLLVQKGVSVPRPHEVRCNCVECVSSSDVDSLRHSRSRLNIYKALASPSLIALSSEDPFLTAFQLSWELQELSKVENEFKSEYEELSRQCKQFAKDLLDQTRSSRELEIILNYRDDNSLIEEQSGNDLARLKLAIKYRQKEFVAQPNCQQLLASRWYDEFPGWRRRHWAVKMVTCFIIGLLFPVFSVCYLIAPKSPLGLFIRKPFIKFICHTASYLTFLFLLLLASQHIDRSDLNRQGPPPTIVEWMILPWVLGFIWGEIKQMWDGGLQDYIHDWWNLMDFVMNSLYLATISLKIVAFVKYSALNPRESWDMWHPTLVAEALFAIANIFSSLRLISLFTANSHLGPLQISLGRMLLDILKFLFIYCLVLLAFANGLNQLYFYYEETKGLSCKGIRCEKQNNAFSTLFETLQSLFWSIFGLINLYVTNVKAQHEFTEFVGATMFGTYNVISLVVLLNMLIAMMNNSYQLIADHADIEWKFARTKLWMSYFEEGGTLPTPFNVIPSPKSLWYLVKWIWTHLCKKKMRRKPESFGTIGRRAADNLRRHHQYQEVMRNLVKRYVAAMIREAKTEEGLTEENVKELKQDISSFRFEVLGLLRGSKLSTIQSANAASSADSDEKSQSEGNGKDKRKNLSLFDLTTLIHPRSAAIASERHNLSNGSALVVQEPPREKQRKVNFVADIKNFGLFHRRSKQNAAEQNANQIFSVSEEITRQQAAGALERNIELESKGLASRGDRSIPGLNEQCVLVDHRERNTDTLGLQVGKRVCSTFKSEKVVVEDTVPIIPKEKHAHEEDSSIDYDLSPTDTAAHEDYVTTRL

[6] = target: Short transient receptor potential channel 4 (Mus musculus) (UniProt Q9QUQ5); assay: inhibitors of mouse TRPC4 channel, confirmation, cell-based, second round, Fluo4, HEK293 TRPC4beta/mu-opioid, 1 µM (AID 2637;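 active = calcium signal ratio cut to more than 3 SD under the fully stimulated control mean yet still positive, in both repeats and the primary screen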;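 as to inhibition: percent of integrated ratio relative to wells lacking test compound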); settings: Fluo4 calcium flux, DAMGO, at 1 µM; active compounds read high
[7] = target: Short transient receptor potential channel 4 (Mus musculus) (UniProt Q9QUQ5); assay: mouse TRPC4 channel activators, dose response, cell-based, HEK293 TRPC4/mu-opioid, Fluo-4 calcium (AID 434937;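 active = primary screen activator hit with a dose response curve and TRPC4 channel activation at any tested dose; inactive = no activation, no dose response, or not a primary hit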)
[8] = target: Short transient receptor potential channel 4 (Mus musculus) (UniProt Q9QUQ5); assay: TRPC4 positive allosteric modulators, dose response, cell-based, HEK293 TRPC4/mu-opioid, Fluo-4 calcium, EC20 DAMGO (AID 434941;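 active = earlier screen potentiator hit that boosts the TRPC4 ion channel at some dose, with a dose response; inactive = no potentiation, no dose response, or not a prior hit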;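 also: calcium entry triggered by an EC20 dose of DAMGO at the co-expressed mu-opioid receptor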)
[9] = target: Short transient receptor potential channel 4 (Mus musculus) (UniProt Q9QUQ5); assay: mouse TRPC4 channel inhibitors, dose response, cell-based, HEK293 TRPC4/mu-opioid, Fluo-4 calcium (AID 434942;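 active = primary screen inhibitor hit that blocks the TRPC4 channel at some tested dose, yielding a dose curve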)
[10] = target: Short transient receptor potential channel 6 (Mus musculus) (UniProt Q61143); assay: inhibition of mouse TRPC6 channel, confirmation, selectivity assay for TRPC4 inhibitor project, cell-based, HEK293, membrane potential dye, duplicate (AID 434948;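 active = active in primary screen and both duplicates, each dropping signal beyond three positive-control SD with fluorescence still positive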); settings: HEK293 TRPC6, membrane potential dye fluorescence, at 10 µM, stimulated with maximal-effect acetylcholine; active compounds read high
Short transient receptor potential channel 6 (Mus musculus), sequence (Q61143 whole entry, looked up): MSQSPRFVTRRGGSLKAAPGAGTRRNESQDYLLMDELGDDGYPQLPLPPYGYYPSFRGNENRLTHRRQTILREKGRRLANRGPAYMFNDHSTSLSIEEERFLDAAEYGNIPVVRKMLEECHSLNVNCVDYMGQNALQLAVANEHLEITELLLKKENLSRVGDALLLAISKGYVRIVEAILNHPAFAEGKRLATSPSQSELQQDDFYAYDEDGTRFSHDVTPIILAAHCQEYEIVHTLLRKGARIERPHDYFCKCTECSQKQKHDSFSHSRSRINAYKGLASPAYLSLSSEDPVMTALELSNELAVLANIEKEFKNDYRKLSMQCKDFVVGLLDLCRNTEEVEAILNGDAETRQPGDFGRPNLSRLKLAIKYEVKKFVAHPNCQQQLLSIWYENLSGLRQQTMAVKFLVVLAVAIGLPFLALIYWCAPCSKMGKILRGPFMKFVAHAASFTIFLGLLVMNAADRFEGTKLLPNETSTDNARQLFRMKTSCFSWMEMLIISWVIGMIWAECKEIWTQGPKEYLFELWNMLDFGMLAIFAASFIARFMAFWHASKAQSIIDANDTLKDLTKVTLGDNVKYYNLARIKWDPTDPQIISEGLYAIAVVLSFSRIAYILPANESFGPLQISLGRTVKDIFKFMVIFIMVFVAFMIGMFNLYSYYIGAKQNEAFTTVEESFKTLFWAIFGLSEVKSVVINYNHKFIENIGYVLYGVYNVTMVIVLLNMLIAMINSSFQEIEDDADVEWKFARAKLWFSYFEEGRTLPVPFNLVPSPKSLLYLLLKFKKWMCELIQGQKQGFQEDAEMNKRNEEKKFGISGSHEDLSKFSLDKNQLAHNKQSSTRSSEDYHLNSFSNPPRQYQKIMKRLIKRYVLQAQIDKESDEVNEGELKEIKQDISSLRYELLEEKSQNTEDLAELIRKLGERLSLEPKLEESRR

[11] = target: Short transient receptor potential channel 6 (Mus musculus) (UniProt Q61143); assay: activation of mouse TRPC6 channel, confirmation, selectivity assay for TRPC4 activator project, cell-based, HEK293, membrane potential dye, duplicate (AID 434950;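 active = membrane potential signal rise above negative control mean plus 3 SD in both duplicates, also active in the earlier TRPC4 screen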); settings: HEK293 TRPC6, membrane potential fluorescence, at 10 µM; active compounds read high
[12] = target: Short transient receptor potential channel 6 (Mus musculus) (UniProt Q61143); assay: TRPC6 potentiation by TRPC4 potentiator hits, confirmation, selectivity assay for TRPC4 potentiator project, HEK293 cells, membrane potential dye, duplicate (AID 434952;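 active = compound raising the membrane signal above positive-control mean plus 3 SD in both repeats, and a primary screen hit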); settings: HEK293 TRPC6, membrane potential dye fluorescence, at 10 µM, maximal acetylcholine added after compound; active compounds read high
[13] = target: Short transient receptor potential channel 4 (Mus musculus) (UniProt Q9QUQ5); assay: calcium flux activators in TRPC4/5HT1a cells, counter-screen for TRPC4 activator project, cell-based, second counter screen, HEK293 TRPC4/5HT1a, Fluo-4 (AID 434977;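 active = calcium signal rise above buffer-control mean plus 5 SD in both duplicates, and also a hit in the primary screen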); settings: Fluo-4 calcium flux, at 10 µM; active compounds read high
[14] = calcium flux inhibitors in TRPC4/5HT1a cells, confirmation, counter-screen for TRPC4 inhibitor project, cell-based, second counter screen, HEK293 TRPC4/5HT1a, Fluo-4 (AID 434978;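 active = primary screen active whose calcium signal fell more than 3 SD beyond the full-serotonin control mean in both duplicate plates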;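 as to outcome: serotonin given first at submaximal then at maximal dose after compound preincubation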); settings: Fluo-4 calcium flux, at 10 µM, serotonin added to trigger calcium flux; active compounds read high
[15] = tested on: TRPC4 (mouse), co-expressed with 5HT1a in HEK293; assay: calcium flux potentiators in TRPC4/5HT1a cells, confirmation, counter-screen for TRPC4 potentiator project, cell-based, second counter screen, HEK293 TRPC4/5HT1a, Fluo-4 (AID 434979;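 active = signal rise over 3 SD above mean of control wells given weak agonist, in both repeats and first screen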); settings: Fluo-4 calcium flux, at 10 µM, serotonin added at its EC20 dose; active compounds read high
[16] = calcium flux activation in mu-opioid HEK293 cells, confirmation, counter-screen for TRPC4 activator project, cell-based, HEK293 mu-opioid receptor line (AID 449723;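 active = hit in primary screen, with calcium signal over 5 SD above buffer well mean in both duplicates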;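 also: counter screen cells carry the mu-opioid receptor alone and lack TRPC4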); settings: Fluo-4 calcium fluorescence, at 10 µM; active compounds read high
[17] = calcium flux enhancement in mu-opioid HEK293 cells, confirmation, counter-screen for TRPC4 allosteric potentiator project, cell-based, HEK293 mu-opioid receptor line (AID 449724;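 active = calcium signal rise more than 3 SD above the low-dose agonist control mean, in both duplicate plates and the primary screen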); settings: Fluo-4 calcium flux, at 10 µM, compound added before EC20 DAMGO stimulus; active compounds read high

O=[N+]([O-])c1ccc(S(=O)(=O)NCCCc2ccccc2)cc1
inactive: outcome [1] | outcome [2] | outcome [3] | outcome [4] | outcome [5] | outcome [6] | outcome [7] | outcome [8] | outcome [9] | outcome [10] | outcome [11] | outcome [12] | outcome [13] | outcome [14] | outcome [15] | outcome [16] | outcome [17]

CN1CCN(c2ccc(Cl)cc2NC(=O)CC2OC(=O)c3ccccc32)CC1 (stereo not given)
active: potentiation [3] 33% | potentiation [4] 33% | potentiation [15] 24.4%
inactive: outcome [1] | outcome [2] | outcome [5] | outcome [6] | outcome [7] | outcome [8] | outcome [9] | outcome [10] | outcome [11] | outcome [12] | outcome [13] | outcome [14] | outcome [16] | outcome [17]

COc1ccc(N(C(=O)c2snc(C(N)=O)c2N)C(C(=O)NC2CCCCC2)c2ccc(C)o2)c(OC)c1 (stereo not given)
inactive: outcome [1] | outcome [2] | outcome [3] | outcome [4] | outcome [5] | outcome [6] | outcome [7] | outcome [8] | outcome [9] | outcome [10] | outcome [11] | outcome [12] | outcome [13] | outcome [14] | outcome [15] | outcome [16] | outcome [17]

COC1=C(C)C(O)=C(C(=O)/C=C/c2ccccc2)C(=O)C1(C)C
inactive: outcome [1] | outcome [2] | outcome [3] | outcome [4] | outcome [5] | outcome [6] | outcome [7] | outcome [8] | outcome [9] | outcome [10] | outcome [11] | outcome [12] | outcome [13] | outcome [14] | outcome [15] | outcome [16] | outcome [17]

CC1(C)CC(=O)C(C=NCCN2CCN(C3CC(=O)N(c4cccc(Br)c4)C3=O)CC2)=C(O)C1 (stereo not given)
inactive: outcome [1] | outcome [2] | outcome [4] | outcome [5] | outcome [6] | outcome [7] | outcome [8] | outcome [9] | outcome [10] | outcome [11] | outcome [12] | outcome [13] | outcome [14] | outcome [16] | outcome [17]
active: potentiation [3] 12% | potentiation [15] 16.8%

CC(=O)Oc1c(C)cc(O)c2ccccc12
inactive: outcome [1] | outcome [2] | outcome [3] | outcome [4] | outcome [5] | outcome [6] | outcome [7] | outcome [8] | outcome [9] | outcome [10] | outcome [11] | outcome [12] | outcome [13] | outcome [14] | outcome [15] | outcome [16] | outcome [17]

Cc1cc(/C=N/NC(=O)c2cccc([N+](=O)[O-])c2)c(C)n1-c1ccc(Cl)cc1Cl
inactive: outcome [1] | outcome [2] | outcome [3] | outcome [4] | outcome [7] | outcome [8] | outcome [9] | outcome [10] | outcome [11] | outcome [12] | outcome [13] | outcome [15] | outcome [16] | outcome [17]
active: inhibition [5] 88% | inhibition [6] 58% | inhibition [14] 35.8%

CCCN1CCN(C(=S)NCc2ccc(Cl)cc2)CC1
inactive: outcome [1] | outcome [2] | outcome [3] | outcome [5] | outcome [6] | outcome [7] | outcome [8] | outcome [9] | outcome [10] | outcome [11] | outcome [12] | outcome [13] | outcome [14] | outcome [16] | outcome [17]
active: potentiation [4] 8% | potentiation [15] 19.3%

CCn1c2ccccc2c2cc(NC(=O)CN3CCCC3)ccc21
inactive: outcome [1] | outcome [2] | outcome [3] | outcome [5] | outcome [6] | outcome [7] | outcome [8] | outcome [9] | outcome [10] | outcome [11] | outcome [12] | outcome [13] | outcome [14] | outcome [16] | outcome [17]
active: potentiation [4] 33% | potentiation [15] 11.8%

CCOC(=O)c1cc(=O)n(Cc2ccccc2C)c2ccccc12
active: potentiation [4] 74% | potentiation [15] 48.4%
inactive: outcome [1] | outcome [2] | outcome [3] | outcome [5] | outcome [6] | outcome [7] | outcome [8] | outcome [9] | outcome [10] | outcome [11] | outcome [12] | outcome [13] | outcome [14] | outcome [16] | outcome [17]

NCC(c1ccc(Cl)cc1Cl)c1c[nH]c2ccccc12 (stereo not given)
active: potentiation [15] 18.9%
inactive: outcome [1] | outcome [2] | outcome [3] | outcome [4] | outcome [5] | outcome [6] | outcome [7] | outcome [8] | outcome [9] | outcome [10] | outcome [11] | outcome [12] | outcome [13] | outcome [14] | outcome [16] | outcome [17]

CCc1cc(=O)oc2c(CNCc3ccccc3F)c(O)c(Cl)cc12
inactive: outcome [1] | outcome [2] | outcome [3] | outcome [4] | outcome [5] | outcome [6] | outcome [7] | outcome [8] | outcome [9] | outcome [10] | outcome [11] | outcome [12] | outcome [13] | outcome [14] | outcome [15] | outcome [16] | outcome [17]

Cn1c(CN2CCN(c3ccccc3NS(C)(=O)=O)CC2)nc2ccccc21
inactive: outcome [1] | outcome [2] | outcome [3] | outcome [4] | outcome [5] | outcome [6] | outcome [7] | outcome [8] | outcome [9] | outcome [10] | outcome [11] | outcome [12] | outcome [13] | outcome [14] | outcome [15] | outcome [16] | outcome [17]

CN(C)S(=O)(=O)c1cccc(COC(=O)c2ccc(Cl)cc2O)c1
inactive: outcome [1] | outcome [2] | outcome [3] | outcome [5] | outcome [6] | outcome [7] | outcome [8] | outcome [9] | outcome [10] | outcome [11] | outcome [12] | outcome [13] | outcome [14] | outcome [16] | outcome [17]
active: potentiation [4] 21% | potentiation [15] 41.5%

CCN(CCO)Cc1csc2ccc(Br)cc12
active: potentiation [3] 12%
inactive: outcome [1] | outcome [2] | outcome [4] | outcome [5] | outcome [6] | outcome [7] | outcome [8] | outcome [9] | outcome [10] | outcome [11] | outcome [12] | outcome [13] | outcome [14] | outcome [15] | outcome [16] | outcome [17]
